Laboratory results from PubChem BioAssay AID603 (National Center for Advancing Translational Sciences (NCATS), 2007).
In all, about 71,000 compounds went through this assay and about 180 (0.25%) were called active. Calls come from the whole dose curve; as a rule, active = well fitted curve in the direction sought with a large enough effect; inconclusive = small, poorly fitted or top-dose-only effect; inactive = flat fitted curve, though single readings scatter. This excerpt belongs to a sample that is enriched for actives.

tested on: DNA polymerase III holoenzyme (E. coli); test: qHTS Assay for Inhibitors of DNA Polymerase III Holoenzyme System; conditions: reconstituted DNA polymerase III holoenzyme replication, biochemical; series mostly up to 57.1 µM; activity change, negative = inhibition: at the top concentration
Procedure: NIH Molecular Libraries Screening Centers Network [MLSCN]
NIH Chemical Genomics Center [NCGC]
Assay Provider: Charles McHenry, University of Colorado
E. coli DNA polymerase III holoenzyme complex was assayed for DNA production by fluorescent detection of the double-stranded DNA product with PicoGreen dye. The holoenzyme complex was reconstituted from the following purified protein components: DNA Polymerase III, beta subunit processivity factor, SSB single-stranded DNA binding protein, and Primase. Single-stranded, circular M13Gori was used as a substrate with dNTPs and NTPs also supplied to the substrate reagent. Compounds from the NCGC collection were incubated with the holoenzyme mixture for 15 min at room temperature to allow binding to occur, and then the reaction was started by the addition of substrate. After 30 min incubation at room temperature, PicoGreen solution containing EDTA was added to stop the reaction and to visualize the double-stranded DNA produced. Reaction progress was measured in a ViewLux CCD imager in fluorescence intensity mode by using 480 nm excitation and 540 nm emission filter set.
NCGC Assay Protocol Summary:
Buffer. 50 mM Hepes-KOH, pH 7.5, 5 % Glycerol, 0.02% NP40, 30 mM potassium;
glutamate, 1.5 mM Magnesium Acetate, 16 uM TCEP.
Buffer in columns 3 and 4 as negative control (no enzyme).
Substrate solution: 5 uM each dATP, dGTP, dCTP and TTP, 50 uM each GTP, CTP, UTP and 200 uM ATP, 1.4 nM M13gori (final concentrations).
Enzyme: 154 nM SSB, 2 nM Primase, 1 nM Beta, 0.35 nM Pol III (final concentrations).
PicoGreen/EDTA: 10 mM Tris-HCl, 10 mM EDTA, 5 uM PicoGreen (final concentrations).
Control titration: ChemBridge 5805060 (from 10 mM, then 1:2, in duplicate) was pin-transferred to upper half of column 2.
Three uL of holoenzyme mixture were dispensed to 1536-well Greiner black solid bottom plates. Compounds and controls (23 nL) were transferred via Kalypsys PinTool. The plates were incubated for 15 min at room temperature, and then 1 uL of substrate solution was added to start the reaction. After room temperature incubation for 35 minutes, 1 uL of PicoGreen solution was added to each well and the plates were read 480 nm excitation and 540 nm emission using ViewLux (Perkin-Elmer) High-throughput CCD imager and fluorescence protocol settings.
Keywords: NIH Roadmap, MLSCN, MLI, MLSMR, qHTS, NCGC, DNA Polymerase III, DNAPol3, DNAPoly3, DNA replication targets
% is set by controls: 0 for no effect and ±100 for the full control effect.

Activity change, negative = inhibition, inactive:
Cc1ccccc1C(=O)NCCN=C1NS(=O)(=O)c2ccccc21 2.9%
CC(C)C[C@H](NC(=O)NCCc1ccc(Cl)cc1)C(=O)O 0.4%
CCCC[C@@H]1C[C@H]1C(NC(=O)c1ccco1)c1ccc(C(=O)OC)cc1 (stereo not given in full) -5.4%
C=CCOC(=O)c1ccccc1C(=O)OCC=C 8.7%
O=C(Nc1ccon1)c1cccc(Cl)c1 -2.9%
COc1ccc(C[C@H](N)C(=O)N[C@@H]2[C@H](O)[C@H](n3cnc4c(N(C)C)ncnc43)O[C@@H]2CO)cc1 -1.2% [at 25.6 µM]
Cc1cc(C)cc(NC(=O)C2CCN(c3nc(C)cc(C)n3)CC2)c1 -1.5%
c1ccc2c(Nc3ccncc3)nc(-c3ccoc3)nc2c1 -6.1%
CCNC(=S)NCC
O=C(OCC(COC(=O)c1ccccc1)(COC(=O)c1ccccc1)COC(=O)c1ccccc1)c1ccccc1 0.5%
CCCOC(=O)Cc1c(O)c2ccccc2[nH]c1=O 2.4%
COc1ccc(OC)c(C(=O)c2ccc(C(=O)O)cc2)c1 1.1%
N#C/C(=C\c1ccc(O)c(O)c1)C(N)=O -1.7%
COc1ccc2nc(N3CCCC(O)C3)c(C#N)cc2c1 (stereo not given) -8.3%
c1ccc2nc(C3=NCCN3)cnc2c1 -3.7%
CS(=O)(=O)Nc1cccc(-c2cncnc2Nc2ccccc2)c1 -2%
CCOC(=O)c1c(C2CC2)csc1NC(=O)CSCc1c(C)noc1C -5.2%
C/C=C1\C(=O)C[C@@H]2[C@@H]3CCC4=CC(=O)CC[C@@]4(C)[C@H]3CC[C@@]12C -6.3%
CC1(C)S[C@@H]2[C@@H](NC(=O)[C@@H](N)c3ccccc3)C(=O)N2[C@H]1C(=O)O
CCCCSc1nc2c(c(=O)n1CC)SC(C)C2 (stereo not given) -8.4%
CCCCCCc1ccc(O)cc1O 0.2%
c1ccc2cc3[nH]c(CN4CCCCC4)nc3cc2c1 -7.3%
COc1ccc(OC)c(NC(=O)CSc2nc(N)c(-c3ccccc3)c(=O)[nH]2)c1 -5.9%
O=C(c1ccncc1)N1CCC2(CCN(Cc3cc(C(F)(F)F)cc(C(F)(F)F)c3)CC2)CC1 -6.3%
CC(=O)Oc1cccc(N2C(=O)C3CC=C(Cl)CC3C2=O)c1 (stereo not given) -1.3%
